Test results as given in PubChem BioAssay.

Tested on: Plasmodium falciparum Sir2 (PF13_0152, Sir2A)
Test: pfSir2 binders on small-molecule microarrays, primary screen, biochemical, small-molecule microarray, 635 nm fluorescence (AID 1098);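 further: score merges spot fluorescence intensity with its signal-to-noise ratio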
Conditions: small-molecule microarray binding, fluorescence 635 nm; higher = more signal

SMILES	composite z-score
O=C1C2C=CC(C(O)C3CC=CCC3)N(Nc3ccccc3)C2C(=O)N1c1ccccc1 (configuration not stated)	1.33
C=CCNC(=O)[C@H]1[C@@H]2C(=O)O[C@@H](c3ccccc3)[C@@H](c3ccccc3)N2[C@@H](c2ccccc2OCCO)[C@]12C(=O)N(C(=O)OCCOC)c1ccc(C#CC3(O)CCCCCC3)cc12	1.32
COCCOC(=O)N1C(=O)[C@@]2(c3cc(C#CC4=CCCCC4)ccc31)[C@H](c1ccccc1OCCO)N1[C@H](c3ccccc3)[C@H](c3ccccc3)OC(=O)[C@H]1[C@@H]2C(=O)NC[C@H](O)c1ccccc1	1.53
CCCC[C@@H](O)C1=C(COc2ccccc2)C[C@H]2C(=O)N(Cc3ccccc3)C(=O)[C@H]2[C@H]1CO	0.146
O=C1OCCC/C=C\[C@H]2OC34C=CCN(c5ccc6ccccc6c5)C(=O)[C@H]3N(CCO)C(=O)[C@@H]4C12 (some centres not stated)	1.32
COC(=O)c1c(CC[C@@H](CO)NC(=O)N[C@@H](C)Cn2cc(-c3ccccn3)nn2)oc(C(C)=O)c1C(=O)OC	1.09
CC(C)C[C@@H]1NC(=O)[C@@H]2C[C@H](C(=O)NCCCCCCN)[C@H](c3cccc(OCCO)c3)N2C1=O	1.55
[N-]=[N+]=Nc1ccccc1C[C@@]1(C(=O)N2CCOCC2)N=C(c2ccc(OCCCO)cc2)O[C@@H]1c1ccccc1	0.816
CCOC(=O)C[C@H]1[C@H](OC(=O)c2cc3ccccc3oc2=O)[C@@H](NC(=O)CC(C)C)c2cc(OCCCO)ccc2N1C(=O)c1ccc2ccccc2n1	0.342
Cc1ccc(NN2C(C(O)c3c(F)cccc3Cl)C=CC3C(=O)N(C4CCCCC4)C(=O)C32)cc1 (configuration not stated)	0.338
O=C1O[C@@H](c2ccccc2)[C@@H](c2ccccc2)N2[C@@H](c3ccc(OCCO)cc3)[C@]3(C(=O)Nc4ccc(C#CC5=CCCCC5)cc43)[C@@H](C(=O)NC[C@H](O)c3ccccc3)[C@H]12	0.674
CCCN1C(=O)[C@]2(Cc3ccccc31)N=C(c1ccc(OCCCO)cc1)O[C@@H]2c1ccccc1	1.07
C[N+](C)(C)CCCCCCNC(=O)[C@@H]1C[C@@H]2C(=O)N3CCC[C@H]3C(=O)N2[C@@H]1c1ccc(O)cc1	1.1
CCOC(=O)C[C@H]1[C@H](OC(=O)c2ccc(C(=O)c3ccccc3)cc2)[C@@H](NC(=O)CC(C)C)c2cc(OCCCO)ccc2N1C(=O)c1ccccc1	0.449
CC1CC/C=C\[C@H]2OC34C=CCN(C(C)C)C(=O)[C@H]3N(CCO)C(=O)[C@@H]4C2C(=O)O1 (some centres not stated)	0.501
[N-]=[N+]=Nc1ccccc1C[C@]1(C(=O)N2CCOCC2)COC(c2ccc(OCCCO)cc2)=N1	1.6
CCCCCCc1nc(Cc2cc(OC)c(OC)c(OC)c2)cc2c1[Si](C(C)C)(C(C)C)OC2	0.209

Tested on: not listed separately
Test: small-molecule microarray binders of probe aDKK1, primary screen, biochemical, biotinylated probe, 635/667 nm fluorescence (AID 1099);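 further: score merges 667nm spot fluorescence with signal to noise across triplicate slides; reference of the scale not given here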
Conditions: higher = more signal

SMILES	composite z-score
CO[C@H]1O[C@H](CO)[C@@H](OC(=O)Nc2ccc3c(c2)OCO3)[C@H](OC(=O)Nc2ccc3c(c2)OCO3)[C@@H]1OC(=O)Nc1ccc2c(c1)OCO2	0.203
CCCC1(C(=O)OC)C=C2C(=C(C)C(=O)C2C)CN1 (configuration not stated)	0.719
CO[C@H]1O[C@H](CO)[C@@H](OC(=O)Nc2ccccc2)[C@H](OC(=O)c2cc3ccccc3[nH]2)[C@H]1OC(=O)c1cc2ccccc2[nH]1	0.576
O=C1O[C@H](c2ccccc2)[C@H](c2ccccc2)N2[C@H]1[C@@H](C(=O)O)[C@]1(C(=O)Nc3ccc(C#CCCO)cc31)[C@H]2c1ccccc1OCCO	-0.445
CCCCC[C@H]1OC[C@@]23C=C(Br)[C@@H](CC12)[C@@]1(CO1)C3=O (some centres not stated)	-0.323
CCCCN1CC=CC23O[C@@H]4/C=C\CCC(C)OC(=O)C4[C@H]2C(=O)N(CCCO)[C@@H]3C1=O (some centres not stated)	-0.235
CC[C@@H]1C=C(C(=O)O)[C@H](c2ccc(C#N)cc2)N1S(=O)(=O)c1ccc(C)cc1	0.313
O=C1[C@H]2C=C(I)[C@H](C[C@@H]2OCCOCCO)[C@@]12CO2	-0.261
COCCOC(=O)N1C(=O)[C@@]2(c3cc(C#CC4=CCCCC4)ccc31)[C@H](C(=O)Nc1nc3ccccc3s1)[C@H]1C(=O)O[C@H](c3ccccc3)[C@H](c3ccccc3)N1[C@@H]2c1ccc(O)cc1	0.157
COc1ccc([C@H]2OC[C@@H]3C[C@H](Cc4ccccc4)C(=O)N32)cc1	-0.157
NC(=O)NCC#Cc1ccc2c(c1)[C@]1(C(=O)N2)[C@H](c2ccccc2OCCO)N2[C@H](c3ccccc3)[C@H](c3ccccc3)OC(=O)[C@H]2[C@@H]1C(=O)O	-0.103
CC1CC/C=C\[C@H]2OC34C=CCN(c5ccc(Cl)cc5)C(=O)[C@H]3N(C(C)CO)C(=O)[C@]4(C)C2C(=O)O1 (some centres not stated)	-0.132
CCOC(=O)C1=C[C@@H](C(C)C)N(S(=O)(=O)c2ccc(C)cc2)[C@H]1c1ccc(C(F)(F)F)cc1	0.374
OCCCC1=CC(c2ccc(CN3CCCC3)cc2)N(Cc2cc3c(cc2Br)OCO3)CC1 (configuration not stated)	0.0738
CCCCCCCCCC(O)C1C=CC2C(=O)N(c3ccccc3)C(=O)C2N1Nc1cc(OC)c(OC)c(OC)c1 (configuration not stated)	-0.0249
COCCCNC(=O)[C@@]1(CCC(=O)OC(C)(C)C)N=C(c2ccc(OCCCO)cc2)O[C@H]1c1ccccc1N=[N+]=[N-]	1.36
COc1cc(OC)c(C(O)C2C=CC3C(=O)N(Cc4ccccc4)C(=O)C3N2n2cnnc2)cc1Br (configuration not stated)	0.287
C[N+](C)(C)CCCC[C@@H]1NC(=O)[C@@H]2C[C@H](C(=O)NCCCCCCN)[C@H](c3cccc(OCCO)c3)N2C1=O	1.85

SMILES	composite z-score
O=C1C2C=CC(C(O)C3CC=CCC3)N(Nc3ccccc3)C2C(=O)N1c1ccccc1 (configuration not stated)	1.13
C=CCNC(=O)[C@H]1[C@@H]2C(=O)O[C@@H](c3ccccc3)[C@@H](c3ccccc3)N2[C@@H](c2ccccc2OCCO)[C@]12C(=O)N(C(=O)OCCOC)c1ccc(C#CC3(O)CCCCCC3)cc12	-0.115
COCCOC(=O)N1C(=O)[C@@]2(c3cc(C#CC4=CCCCC4)ccc31)[C@H](c1ccccc1OCCO)N1[C@H](c3ccccc3)[C@H](c3ccccc3)OC(=O)[C@H]1[C@@H]2C(=O)NC[C@H](O)c1ccccc1	0.036
CCCC[C@@H](O)C1=C(COc2ccccc2)C[C@H]2C(=O)N(Cc3ccccc3)C(=O)[C@H]2[C@H]1CO	-0.302
O=C1OCCC/C=C\[C@H]2OC34C=CCN(c5ccc6ccccc6c5)C(=O)[C@H]3N(CCO)C(=O)[C@@H]4C12 (some centres not stated)	-0.416
COC(=O)c1c(CC[C@@H](CO)NC(=O)N[C@@H](C)Cn2cc(-c3ccccn3)nn2)oc(C(C)=O)c1C(=O)OC	-0.18
CC(C)C[C@@H]1NC(=O)[C@@H]2C[C@H](C(=O)NCCCCCCN)[C@H](c3cccc(OCCO)c3)N2C1=O	0.286
[N-]=[N+]=Nc1ccccc1C[C@@]1(C(=O)N2CCOCC2)N=C(c2ccc(OCCCO)cc2)O[C@@H]1c1ccccc1	1.46
CCOC(=O)C[C@H]1[C@H](OC(=O)c2cc3ccccc3oc2=O)[C@@H](NC(=O)CC(C)C)c2cc(OCCCO)ccc2N1C(=O)c1ccc2ccccc2n1	-0.12
Cc1ccc(NN2C(C(O)c3c(F)cccc3Cl)C=CC3C(=O)N(C4CCCCC4)C(=O)C32)cc1 (configuration not stated)	0.827
O=C1O[C@@H](c2ccccc2)[C@@H](c2ccccc2)N2[C@@H](c3ccc(OCCO)cc3)[C@]3(C(=O)Nc4ccc(C#CC5=CCCCC5)cc43)[C@@H](C(=O)NC[C@H](O)c3ccccc3)[C@H]12	-0.653
CCCN1C(=O)[C@]2(Cc3ccccc31)N=C(c1ccc(OCCCO)cc1)O[C@@H]2c1ccccc1	0.0194
C[N+](C)(C)CCCCCCNC(=O)[C@@H]1C[C@@H]2C(=O)N3CCC[C@H]3C(=O)N2[C@@H]1c1ccc(O)cc1	-0.0891
CCOC(=O)C[C@H]1[C@H](OC(=O)c2ccc(C(=O)c3ccccc3)cc2)[C@@H](NC(=O)CC(C)C)c2cc(OCCCO)ccc2N1C(=O)c1ccccc1	-0.0013
CC1CC/C=C\[C@H]2OC34C=CCN(C(C)C)C(=O)[C@H]3N(CCO)C(=O)[C@@H]4C2C(=O)O1 (some centres not stated)	-0.163
[N-]=[N+]=Nc1ccccc1C[C@]1(C(=O)N2CCOCC2)COC(c2ccc(OCCCO)cc2)=N1	0.399
CCCCCCc1nc(Cc2cc(OC)c(OC)c(OC)c2)cc2c1[Si](C(C)C)(C(C)C)OC2	-0.227
